Compound activity as filed in PubChem BioAssay.
Sampled rows, rich in hits. Any-hit rate of the full collection: about 7.5%.
RORgamma inh – qHTS for inhibitors of ROR gamma transcriptional activity. Drosophila S2 Gal4-RORgamma UAS-luciferase reporter, 20 h. Potency, µM (highest dose often 53.6 µM), for inactives: top-dose activity change, negative = inhibition, most hits filed as inhibitors. 310,000 compounds, 5.4% hits. Nuclear receptor ROR-gamma (Mus musculus), P51450; note: potency is the fitted concentration of half-maximal effect; nearly all actives have a fitted effect of over 60% in size
Target sequence (P51450 whole entry, looked up, the tested form may be a part): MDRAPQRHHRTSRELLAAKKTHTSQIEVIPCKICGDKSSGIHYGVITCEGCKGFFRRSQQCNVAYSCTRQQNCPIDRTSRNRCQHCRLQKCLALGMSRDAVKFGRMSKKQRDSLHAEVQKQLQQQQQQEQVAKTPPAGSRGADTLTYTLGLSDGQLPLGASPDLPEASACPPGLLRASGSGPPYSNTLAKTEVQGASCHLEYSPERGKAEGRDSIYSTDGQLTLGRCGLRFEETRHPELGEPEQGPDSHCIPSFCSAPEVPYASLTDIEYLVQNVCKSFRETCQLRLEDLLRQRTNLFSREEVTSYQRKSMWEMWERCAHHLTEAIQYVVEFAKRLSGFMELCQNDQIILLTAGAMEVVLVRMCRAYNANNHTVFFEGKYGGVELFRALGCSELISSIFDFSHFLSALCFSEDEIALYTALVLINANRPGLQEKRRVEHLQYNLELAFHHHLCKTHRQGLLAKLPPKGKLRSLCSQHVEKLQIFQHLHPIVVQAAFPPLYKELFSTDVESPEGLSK
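Drosophila Schneider cells stably carrying a metallothionein-driven Gal4 DBD–ROR gamma fusion and a UAS-Photinus luciferase reporter were exposed to compound for 1 hr, then induced with copper sulfate (700 uM final) for 20 hr at ambient temperature before luminescence reading.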
ELG1 repair inh – qHTS screen for small molecules that inhibit ELG1-dependent DNA repair in human embryonic kidney (HEK293T) cells expressing luciferase-tagged ELG1; HEK293T ELG1-luciferase reporter, luminescence, 16 h; DNA damage induced by 5-fluorouridine; Potency, µM (doses to about 46.1 µM), without a hit: top-dose activity change, negative = inhibition, most hits filed as inhibitors; 330,000 compounds, 2.3% hits; note: potency is the fitted concentration of half-maximal effect; nearly all actives have a fitted effect of over 55% in size
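Overnight (16 hr) co-exposure of 2,000 cells/well to 5-fluorouridine and compound at 37 °C preceded detection. Luciferase was quantified via ONE-Glo luminescence; loss of signal denotes inhibition.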
VP16 counter – VP16 counterscreen qHTS for inhibitors of ROR gamma transcriptional activity. Potency, µM (series often up to 53.6 µM), without a hit: at the highest dose activity, negative = inhibition, most hits filed as inhibitors. Drosophila S2 Gal4-VP16 UAS-luciferase, luminescence, 20 h. 310,000 compounds, 3.5% hits. AID 2546, 2010;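 note: Gal4-VP16 expression switched on by copper sulfate through the metallothionein promoter; potency is the fitted concentration of half-maximal effect; nearly all actives have a fitted effect of over 50% in size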
TSHR antagonist – Antagonists of the Thyroid Stimulating Hormone Receptor: HTS campaign. 330,000 compounds, 0.2% hits. activity change, negative = inhibition, % at 11.5 µM. TSHR-expressing cells, TSH-stimulated cAMP HTRF, 2 h; active compounds read low;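 active = activity change below a set negative limit, meaning inhibition stronger than a set level, cut at about -70% in these data; inconclusive = activity change between two set negative limits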
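TSHR-expressing cells, 200/well, pre-treated with compound, then stimulated with EC80 TSH (4nM final) for 2 hours at 37 deg C. cAMP measured by competitive HTRF: anti-cAMP cryptate antibody in lysis buffer plus cAMP-d2, read after 30 minutes at room temperature.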
B2AR arrestin – qHTS assay of beta-arrestin-biased ligands of beta2-adrenergic receptor; Beta-2 adrenergic receptor (Homo sapiens), P07550; beta-arrestin recruitment to beta2AR, cell-based reporter; Potency, µM (highest dose often 46.1 µM), for inactives: top-dose activation, hits mostly activators; 330,000 compounds, 0.02% hits; AID 492947, 2010;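 note: potency is the fitted concentration of half-maximal effect; 0% = DMSO controls and full agonism = EC100 isoproterenol or metaproterenol; nearly all actives have a fitted effect of over 65% in size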
The depositor's hits bear a star; u = inconclusive; x = no result given; [ ] = dose if it differs, or a comment. Unless noted, calls come from the whole dose curve; as a rule, active = well fitted curve in the direction sought with a large enough effect; inconclusive = small, poorly fitted or top-dose-only effect, or another doubt; inactive = no such curve, though single readings can be large; an effect the other way counts as inactive or inconclusive. Unless noted, % is set by controls: 0 for no effect and ±100 for the full control effect.

SMILES	RORgamma inh	ELG1 repair inh	VP16 counter	TSHR antagonist	B2AR arrestin
CCCn1c(-c2ccc(F)cc2)nc2c(NCC3CCN(C)CC3)nc(C)nc21	-20%	x	-6%	x	x
Cc1cc(Br)ccc1NC(=S)Nc1cccc([N+](=O)[O-])c1	11µM*	-30%	u	13	0%
COc1ccc(NC(=O)N2CCC3(CC2)CCN(C(=O)c2csnn2)CC3)cc1	7%	x	12%	x	x
Cc1ccnn1CC(=O)N/N=C/c1cn[nH]c1-c1ccc(F)cc1	14µM*	u	u	6	-1%
O=C(c1ccc(Cn2c(=S)[nH]c3cc4c(cc3c2=O)OCO4)cc1)N1CCN(c2ccccc2)CC1	3.2µM*	u	6.3µM*	-10	0%
CC(=O)c1ccc(N2CCN(S(=O)(=O)c3ccc4c(c3)CC(C)N4C(C)=O)CC2)cc1 (centres undefined)	u	u	u	-28	0%
CNC(=O)C1=C(C)NC(=S)NC1c1cccs1 (centres undefined)	-7%	-10%	-5%	-3	0%
CCOc1ccc(NC(=O)C(CC(=O)O)Cc2ccccc2)cc1 (centres undefined)	-1%	8%	2%[10 µM]	-8	0%
Nc1c(C(=O)N/N=C/c2cccnc2)oc2nc(-c3ccco3)cc(-c3ccco3)c12	-1%	2.9µM*	2%	-12	0%
Cc1ccc[n+](CC(=O)c2ccc(NC(=O)c3ccccc3)cc2)c1	15%	-1%	-1%	3	-1%
Cc1ccnc(NC(c2ccsc2)c2ccc3ccc(C)nc3c2O)c1 (centres undefined)	5µM*	-5%	u	4	1%
COC(=O)C1=NN(C(=O)c2ccccc2)C(C)(O)C1 (centres undefined)	-17%	u	-6%	-15	0%
Cc1ccc(-n2c(C)c([N+](=O)[O-])c3ccc(O)cc32)cc1	2%	u	-4%	-4	-1%
O=C(c1ccncc1)N1N=C(C2CCCCC2)CC1(O)C(F)(F)F (centres undefined)	-26%	-25%	u	-3	0%
Nc1nc(NCc2ccccc2Cl)n(-c2ccccc2)n1	-5%	1%	3%	-6	0%
CNC(=O)c1ccsc1NC(=O)c1ccc(S(=O)(=O)N2CCCc3ccccc32)cc1	u	u	-11%	4	0%
S=c1nc2ccccc2c2nc(-c3ccccc3Cl)[nH]n12	0.35µM*	u	1.6µM*	13	0%
NS(=O)(=O)c1cccc(NS(=O)(=O)c2ccc3ccccc3c2)c1	u	9%	0%	-1	-1%
CN(C)c1ccc(-c2cc(Nc3ccc(F)cc3)ncn2)cc1	5%	x	u	x	x
CC(CC(=O)Nc1nc2ccccc2[nH]1)c1ccccc1 (centres undefined)	u	u	4.5µM*	25	0%
Cn1nccc1NC(=O)Nc1cccc(Cl)c1	15%	12%	-8%	2	-1%
O=C(NC(=S)Nc1ccccc1O)c1ccc(-c2ccc(Cl)cc2)o1	3.2µM*	-2%	7.9µM*	-1	0%
CC(C)C[C@H](NC(=O)[C@H]1O[C@@H]1C(=O)O)C(=O)NCCCCN=C(N)N	1%	x	-2%	x	x
Cc1cc2nc(Sc3c([N+](=O)[O-])nc(C)n3Cc3ccccc3)[nH]c2cc1C	13µM*	u	8.9µM*	9	-2%
CCC(C)N1C(=O)N(c2cccc(Cl)c2)C(C)(O)CC1(C)C (centres undefined)	5µM*	7%	26%	-1	0%
SMILES	RORgamma inh	ELG1 repair inh	VP16 counter	TSHR antagonist	B2AR arrestin
COc1cccc(C2C=C(c3ccc(OC)cc3OC)Nc3nnnn32)c1 (centres undefined)	-13%	18µM*	0%	-19	-1%
O=C(Nc1ccc(S(=O)(=O)N2CCCC2)cc1)c1ccc2c(=O)n3c(nc2c1)CCCCC3	u	10µM*	-7%	-9	-1%
Cc1ccc(NC2=NCC(Cc3ccc(Br)cc3)S2)cc1 (centres undefined)	13µM*	-4%	u	-11	0%
O=c1[nH]c(CCl)nc2cc(-c3ccc(F)cc3)sc12	13µM*	u	u	-21	0%
CCCOc1cc(N(CC)CC)ccc1/C=C(/C#N)c1nc2ccc(C)cc2[nH]1	2%	4.6µM*	-1%	9	1%
COc1ccc(-c2csc(NC(=O)C3=NN(c4ccccc4)C(=O)CC3)n2)cc1	-3%	u	-4%	-78*	-1%
CCCN1CN(Cc2ccccc2)CNC1=S	6.3µM*	25%	7.1µM*	12	0%
COc1ccc(CCNc2ccncn2)cc1OC	5%	-18%	-22%	-9	-1%
CSc1cccc(NC(=O)NNC(=O)C2CCN(S(=O)(=O)N(C)C)CC2)c1	-11%	-1%	-7%	7	-1%
O=c1c(-c2ccc(O)cc2)coc2cc(O[C@@H]3O[C@H](CO)[C@H](O)[C@H](O)[C@H]3O)ccc12	8%	x	29%	x	x
Cc1nnc(NC(=O)c2ccc3ccccc3c2)o1	0.11µM*	17%	0.32µM*	11	u
COc1c(Cl)ccc(Cl)c1C(=O)O	4%	x	4%	x	x
CCCCC[C@H](O)/C=C/C=C\C/C=C\C=C\[C@@H](O)CCCC(=O)O	12%	x	6%	x	x
CCOC(=O)C1=C(C)NC(=S)NC1c1ccc(-c2ccc(Cl)cc2)o1 (centres undefined)	2.5µM*	u	6.3µM*	4	6%
C/C(CCC(=O)OC[C@@H]1O[C@H](C#Cc2ccccc2)C=C[C@@H]1Oc1ccc(C)cc1)=N/O[C@@H](C)c1cn([C@H](CO)Cc2ccccc2)nn1	-5%[10 µM]	x	-3%[10 µM]	x	x
COc1ccc(-c2cc(C(=O)N/N=C(\C)c3ccco3)c3ccccc3n2)c(OC)c1	6.3µM*	u	-30%	-5	-1%
O=C(NNC(=O)c1cccs1)c1cccc(F)c1	12%	u	5%	2	0%
Fc1ccc(/C=N/Nc2nccnc2Cl)cc1	-5%	u	1%	4	0%
Cc1noc(C)c1-c1cc(N(C)C)ncn1	-7%	x	7%	x	x
CCOC(=O)c1sc(NC(=O)c2ccc(S(=O)(=O)N3CCCCCC3)cc2)nc1-c1ccccc1	-11%	13µM*	7%	1	-1%
C[C@H](NC(=O)CNC(=O)[C@@H](NC(=O)[C@H](Cc1ccccc1)NC(=O)CNC(=O)CNC[C@@H](N)Cc1ccccc1)[C@@H](C)O)C(=O)N[C@@H](CCCN=C(N)N)C(=O)N[C@@H](CCCCN)C(=O)N[C@@H](CO)C(=O)N[C@@H](C)C(=O)N[C@@H](CCCN=C(N)N)C(=O)N[C@@H](CCCCN)C(N)=O	22%	x	3%	x	x
CC1CCN(S(=O)(=O)c2ccc3c(c2)oc(=O)n3CC(=O)NCc2ccc3c(c2)OCO3)CC1	-30%	10µM*	u	-26	0%
